D2 ag-1: agonists of human D2 dopamine receptor (beta-arrestin); 360,000 compounds, 0.084% hits; P14416; DiscoveRx PathHunter D2 beta-arrestin, luminescence, 90 min; 100% = 57 uM dopamine signal; activation, % (test concentration not listed); in the data active means activation above about 40%
Target sequence (P14416 whole entry, looked up): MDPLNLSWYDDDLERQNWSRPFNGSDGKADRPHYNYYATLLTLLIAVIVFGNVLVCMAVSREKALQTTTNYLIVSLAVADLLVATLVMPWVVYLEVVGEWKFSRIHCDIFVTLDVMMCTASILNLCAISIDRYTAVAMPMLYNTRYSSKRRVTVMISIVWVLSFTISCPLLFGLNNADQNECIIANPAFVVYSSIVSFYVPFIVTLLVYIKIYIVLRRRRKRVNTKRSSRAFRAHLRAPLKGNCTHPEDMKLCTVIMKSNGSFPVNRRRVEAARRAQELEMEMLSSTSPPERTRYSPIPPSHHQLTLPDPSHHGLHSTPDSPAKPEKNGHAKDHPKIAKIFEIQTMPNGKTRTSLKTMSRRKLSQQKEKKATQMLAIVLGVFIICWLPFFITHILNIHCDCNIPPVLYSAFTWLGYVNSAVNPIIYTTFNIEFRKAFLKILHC
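Agonist mode: compounds alone added to overnight-plated D2 PathHunter cells for 90 min at 37 C, with 57 uM final dopamine (EC100) defining full response. Beta-arrestin recruitment detected by chemiluminescent reagent, read after 1 h at ambient temperature.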
D2 ag-2: D2 dopamine receptor (human) agonism; P14416; HEK293 T-REx D2 cells, calcium flux agonist mode; activation, % at 2 µM; 340,000 compounds, 0.53% hits; AID 485358;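 active means activation over 3 SD above normal in the single-dose calcium agonist read, cut at about 30% in these data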; further: 0% is about no effect
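Agonism scored from kinetic calcium signal (1 read/sec, 180 s) following compound pin transfer, after a 10 s baseline. Cells: HEK293 Trex line expressing inducible D2 receptor coupled to calcium, dye-loaded after overnight culture at 30 C.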
D2 PAM-1: potentiates the human D2 dopamine receptor allosterically; P14416; DiscoveRx D2 beta-arrestin cells, luminescence, 90 min; 100% = 57 uM dopamine signal; potentiation, % (concentration not given with the values); 360,000 compounds, 0.23% hits; AID 624464; in the data active means potentiation above about 50%
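D2 cells co-treated with compound plus 50 nM dopamine (EC20) for 90 min at 37 deg C to detect potentiation. Beta-arrestin recruitment was read as enzyme-fragment luminescence after 1 h at ambient temperature. Full response was set by 57 uM dopamine.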
D2 antag: antagonists of human D2 dopamine receptor; P14416; HEK293 TREx D2 cells, calcium flux, dopamine EC80; inhibition, % at 10 µM; 340,000 compounds, 2% hits; AID 485344; in the data active means inhibition above about 30%; inactive means below that, where a call was filed; further: 0% is about no effect
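Dopamine at EC80 is the agonist stimulus; test compounds precede it by 180 s. Calcium flux read kinetically in a force-coupled, inducible HEK293 T-REx D2 cell line.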
D2 PAM-2: D2 dopamine receptor (human) potentiation. HEK293 T-REx D2, calcium flux, EC20 dopamine potentiation. P14416. 340,000 compounds, 0.34% hits. potentiation, % at 10 µM;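 active means potentiation over 3 SD above the plate norm, cut at about 30% in these data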; further: 0% is about no effect
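Potentiation of an EC20 dopamine calcium response measured kinetically over 180 s, after a preceding 180 s compound-only read flagging agonists. Cells: inducible Hek293 Trex D2 line, 4000/well, cultured overnight at 30 C before dye loading.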
Numbers without * were called inactive; x = no result shown. Rows were chosen to be rich in hits. Some 2.4% of all compounds tested hit in one or more screens of this group.

SMILES	D2 ag-1	D2 ag-2	D2 PAM-1	D2 antag	D2 PAM-2
CN1CCN(c2nc(-c3cccs3)nc3ccccc23)CC1	-6	0	-21	32*	-20
O=c1c2ccccc2oc2nc(-c3ccco3)n(CCc3ccccc3)c(=O)c12	x	-1	x	-5	3
COc1ccc2c(c1)-c1ccccc1S(=O)(=O)N2C	1	0	-13	34*	-18
CCOc1ccc(OCC)c(NC(=O)C(NS(=O)(=O)c2ccc(Br)s2)c2ccccc2)c1 (centres undefined)	x	x	x	x	-1
Cc1ccc(S(=O)(=O)N2CCCCC2)cc1C(=O)NC1CCCCC1	-2	-2	-1	-5	42*
O=C(c1cc2ccccc2o1)N1CCN(Cc2ccc3c(c2)OCO3)CC1	-1	-1	-33	78*	-19
COc1ccc(-c2ccc(-c3noc(-c4ccccc4)n3)c(OC)n2)cc1	-2	1	-12	31*	-7
CCC(Sc1nncn2c1cc1oc(C)cc12)C(=O)Nc1ccc(F)cc1 (centres undefined)	x	0	x	x	4
CCCCN(C)C(=O)c1nc2ccccn2c1CN1CCN(c2cnccn2)CC1	-1	0	-3	-11	-4
COc1cccc(N2CCN(CC(=O)Nc3nnc(-c4ccccc4)s3)CC2)c1	0	0	0	-12	3
CCOc1ccc(NC(=O)c2ccc3nc(Cc4ccccc4)oc3c2)cc1	x	0	x	x	8
CCOC(=O)C1CCCN(Cc2ccc(OC)c(OCc3ccccc3)c2)C1 (centres undefined)	-5	-1	-3	45*	-21
Cc1ccccc1C(=O)NCc1nnc(SCC(=O)N2CCN(c3ccccc3)CC2)n1C	-6	-1	-6	39*	0
OCCC1CN(Cc2ccc(F)cc2)CCN1CCCc1ccccc1 (centres undefined)	-1	1	-4	-7	-17
O=C(ON=C1CCN(S(=O)(=O)c2ccccc2)CC1)c1cccc(Cl)c1	-3	-2	-10	-17	34*
COc1ccc(OC)c(CNc2nc3ccccc3n2CCN2CCCCC2)c1	-5	0	-19	34*	-21
Cc1cccc(NC(=O)C(Cc2ccccc2)NS(=O)(=O)c2ccc3c(c2)c(=O)n(C)c(=O)n3C)c1 (centres undefined)	x	-1	x	x	-1
CCOc1ccc(S(=O)(=O)N2CCCCC2)cc1NC(=O)Cc1ccsc1	10	2	3	34*	5
Cn1cccc1Cc1nnc(SCC(=O)NC2CCCC2)n1-c1ccc(F)cc1	-3	2	2	36*	-1
CCc1ccc(C2N3CC4(C)CN2CC(c2ccccc2)(C3)C4=O)cc1 (centres undefined)	x	4	x	x	0
Cc1sc2ncnc(N3CCC(C(=O)Nc4ccc(Br)cc4Br)CC3)c2c1C	1	0	-7	-14	-4
CN(c1ccc(C(=O)NCc2ccccn2)cc1)S(=O)(=O)c1ccc(Cl)cc1	-2	0	-9	-3	2
CC(=O)N1CCc2[nH]c3ccccc3c2C1	-2	0	-5	-27	0
O=C(Nc1nnc(-c2ccccc2F)s1)C1CCCO1 (centres undefined)	-1	1	2	40*	1
O=C(NCc1ccco1)C1CCCN1C(=O)Nc1cccc(Cl)c1 (centres undefined)	-3	-2	4	56*	-10
SMILES	D2 ag-1	D2 ag-2	D2 PAM-1	D2 antag	D2 PAM-2
O=C(NCc1ccco1)c1cccc2c1C(=O)N(C1CCCCC1)C2	-5	0	-14	-18	35*
CCc1nc2nc(C)c(NS(=O)(=O)c3ccc(C(C)(C)C)cc3)c(=O)n2[nH]1	x	0	x	x	0
O=C(Nc1ccccc1N1CCOCC1)c1cc(-c2ccco2)nc2ccccc12	2	0	16	2	7
COc1cc(OC)cc(-c2nnc(SCC(=O)N(C(C)C)C(C)C)o2)c1	-1	1	-4	-1	0
Cc1ccc(S(=O)(=O)N(C)c2ccc(C(=O)NCc3ccccn3)cc2)cc1	2	0	-7	57*	-12
CN(C)c1ccc(CNC(=O)c2sc3ncccc3c2-n2cccc2)cc1	x	0	x	x	2
CCOc1ccc(NS(=O)(=O)c2ccc(OCC(=O)N3CCCC3)cc2)cc1	2	0	3	51*	11
